These results are taken from PubChem BioAssay (EPA / NIEHS).

Values joined by “and” are separate entries in the source; they are usually repeats but may differ in a detail not shown here. Equal values may be shown once. Results filed as inconclusive are left out. Some structures have more than one record in an assay (separate samples or runs), and their calls can disagree. Active and inactive are the calls of the source. How the source made its calls: active means hit-call score of the fitted dose curve at least 0.9, where 1 is the maximum; inconclusive means response in the unintended direction; inactive means score below 0.9.

The term AC50 denotes the midpoint of the concentration-response curve, whichever way the signal moves.

Test [1] addresses Cellular tumor antigen p53 (Homo sapiens) (UniProt P04637). Description: TOX21_p53_BLA_p3_ratio: Tox21 HCT-116 p53 Agonism Beta-lactamase Assay, Ratio, Phase 3 (AID 2283596). An outline of the steps: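 Cells were seeded at 4000/well, rested 5 h at 37C, then dosed with DMSO compound solutions (217-fold dilution) for 16 h. CCF4-AM substrate was loaded for 2 h at room temperature, and the 460/530 nm emission ratio was fitted for gain of signal versus DMSO.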

Test [2] is described as follows: TOX21_p53_BLA_p4_viability: Viability Assessment in the Tox21 HCT-116 p53 Agonism Beta-lactamase Assay, Phase 4 (AID 2283597).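 Further: hits lower the luminescence signal meaning cytotoxicity.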 Summed up:
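ATP content by CellTiter-Glo luminescence, 30 min RT, read after the beta-lactamase ratio step. Cells: HCT116, 4000/well, compound added after 5 h, exposure 16 h at 37C. Signal loss = reduced viability.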

For test [3], the target named is Cellular tumor antigen p53 (Homo sapiens) (UniProt P04637). Description: TOX21_p53_BLA_p5_ratio: Tox21 HCT-116 p53 Agonism Beta-lactamase Assay, Ratio, Phase 5 (AID 2283599). An outline of the steps:
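HCT-116 cells carrying a p53-inducible beta-lactamase reporter were seeded at 4000 cells/well and dosed after 5 h with compound in DMSO (217-fold dilution). After 16 h at 37C, CCF4-AM substrate was added for 2 h, and the 460/530 nm emission ratio was scored as gain-of-signal versus DMSO.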

Test [4] in a line: TOX21_p53_BLA_p5_viability: Viability Assessment in the Tox21 HCT-116 p53 Agonism Beta-lactamase Assay, Phase 5 (AID 2283600). Summed up: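 ATP luminescence (CellTiter-Glo, 30 min, RT) served as the viability read-out, with loss of signal indicating cytotoxicity. Compounds in DMSO were pinned at a 217-fold dilution onto 4000 cells/well and incubated 16 h, 37C.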
For test [5], the target named is Cellular tumor antigen p53 (Homo sapiens) (UniProt P04637). Description: TOX21_p53_BLA_p4_ratio: Tox21 HCT-116 p53 Agonism Beta-lactamase Assay, Ratio, Phase 4 (AID 2283601). An outline of the steps:
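HCT116 cells carrying an inducible beta-lactamase reporter were plated at 4000 cells/well, rested 5 h, then exposed to compounds in DMSO (217-fold dilution) for 16 h at 37C. CCF4-AM substrate was loaded 2 h at room temperature; 460/530 nm emission ratio scored gain-of-signal versus DMSO.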

Test [6] is described as follows: Tanguay_ZF_120hpf_MORT_legacy: (Legacy) Oregon State University Tanguay Lab 120 Hour Post-fertilization zebrafish Assay for Mortality (AID 2283633).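 On AC50: fitted as increase in binary mortality versus DMSO negative control.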 An outline of the steps: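 Brightfield scoring of embryo death (binary) at 24 and 120 hpf; static exposure 6–120 hpf, 28C, sealed and foil-covered. Pronase-dechorionated 5D wild-type larvae, single embryo per well. DMSO 0.64% v/v; trimethyltin chloride 5uM positive control.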

Test [7] can be described thus: Tanguay_ZF_120hpf_YSE_legacy: (Legacy) Oregon State University Tanguay Lab 120 Hour Post-fertilization zebrafish Assay for Yolk Sac Edema (AID 2283634).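 On AC50: actives raise the incidence of yolk sac edema above the DMSO baseline.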 Summed up:
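Binary brightfield scoring of yolk sac edema at 120 hpf; DMSO baseline, gain-of-signal fitting. Dechorionated 5D larvae, one per well, static exposure 6–120 hpf, 28C, 0.64% DMSO. Dead embryos not scored.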

A short description of test [8]: Tanguay_ZF_120hpf_AXIS_legacy: (Legacy) Oregon State University Tanguay Lab 120 Hour Post-fertilization zebrafish Assay for Body Axis Malformation (AID 2283635).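 On AC50: potency for an increased fraction of larvae scored with body axis malformation.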 Summed up:
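Embryos: 5D wild-type, pronase-dechorionated 4 hpf; static exposure 6–120 hpf, 28C, sealed, dark, 1 embryo/well, 0.64% DMSO. 120 hpf axis malformation scored present/absent; dead embryos excluded. Analysed as gain of signal vs DMSO.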

Test [9] is described as follows: Tanguay_ZF_120hpf_SNOU_legacy: (Legacy) Oregon State University Tanguay Lab 120 Hour Post-fertilization zebrafish Assay for Snout Malformation (AID 2283637). An outline of the steps: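 Dechorionated zebrafish, individually housed from 6 hpf in covered, sealed wells at 28C with 0.64% DMSO vehicle, were examined at 120 hpf for snout malformation. Responses were binary and analysed positive-direction relative to DMSO.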

Test [10] can be described thus: Tanguay_ZF_120hpf_EYE_legacy: (Legacy) Oregon State University Tanguay Lab 120 Hour Post-fertilization zebrafish Assay for Eye Malformation (AID 2283636).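 Further: binary presence or absence of eye malformation scored by brightfield in 120 hpf larvae.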 Summed up: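 Static waterborne exposure of dechorionated zebrafish embryos (strain Tropical 5D), 6 to 120 hpf, sealed plates at 28C, 0.64% DMSO vehicle. Eye malformation is scored as a binary endpoint, with gain of signal analysed relative to DMSO.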

Chain of Cellular tumor antigen p53 (Homo sapiens) (P04637 whole entry, looked up): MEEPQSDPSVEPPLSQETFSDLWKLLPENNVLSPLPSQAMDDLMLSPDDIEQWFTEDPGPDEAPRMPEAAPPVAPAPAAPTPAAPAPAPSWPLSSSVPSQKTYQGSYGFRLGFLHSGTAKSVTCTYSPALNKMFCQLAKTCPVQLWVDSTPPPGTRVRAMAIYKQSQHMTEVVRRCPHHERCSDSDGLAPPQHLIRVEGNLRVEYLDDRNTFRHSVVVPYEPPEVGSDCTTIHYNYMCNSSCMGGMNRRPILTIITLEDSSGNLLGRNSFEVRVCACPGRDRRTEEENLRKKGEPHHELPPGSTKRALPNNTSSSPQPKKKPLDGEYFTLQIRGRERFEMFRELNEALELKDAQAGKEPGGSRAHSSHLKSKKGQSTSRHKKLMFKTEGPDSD

In the case of `CCCCC(O)(Cn1cncn1)c1ccc(Cl)cc1Cl` (configuration not stated), the result in test [1], in test [4], in test [6], in test [7], in test [8] and in [9] was inactive. Also, the values for the concentration at half-maximal activity (AC50) in [2], in test [3] and in test [5] were 82 µM (active), 72.8 µM (active) and 87 µM (active), respectively.
In the case of `CC(C)NC(=O)N1CC(=O)N(c2cc(Cl)cc(Cl)c2)C1=O`, the result in test [1], in [2], in [3], in [4], in [5] and in test [6] was inactive. The result in [7], in [8], in [10] and in test [9] was inactive.
On to `CCCCC(C#N)(Cn1cncn1)c1ccc(Cl)cc1` (configuration not stated), for which the result in [1], in [2], in [3], in test [4], in test [5] and in test [6] was inactive. For the same compound, the AC50 in test [7] is 37.7 µM (active); in test [8] it was 56 µM (active); in test [10] it was 49.4 µM (active); in [9], 48.6 µM (active).
For the compound `COP(=S)(OC)SCn1nnc2ccccc2c1=O`, the result in test [1], in test [2], in [3], in test [4], in test [5] and in test [6] was inactive. Also, the outcome in test [7], in [10] and in test [9] was inactive. In addition, the AC50 in test [5] was 43.5 µM (active); in [8] it was 17.3 µM (active).
As for `COC(=O)N(C(=O)N1CO[C@@]2(C(=O)OC)Cc3cc(Cl)ccc3C2=N1)c1ccc(OC(F)(F)F)cc1`, the outcome in test [1], in test [2], in [3], in test [4], in [6] and in test [7] was inactive. In addition, the result in test [10] and in test [9] was inactive. Further, in test [5], the AC50 is 37.6 µM (active).
`CCOP(=O)(OCC)Oc1nc(Cl)c(Cl)cc1Cl`: the result in [1], in test [2], in test [4], in test [7], in test [8] and in [10] was inactive. In addition, in test [9], the result was inactive. The AC50 was 38.3 µM (active) in test [3], 61.7 µM (active) in test [5] and 0.887 µM (active) in test [6].
Consider `C=CCOC(=O)C(C)(C)OC(=O)c1cc(-n2c(=O)cc(C(F)(F)F)n(C)c2=O)ccc1Cl`, for which the outcome in test [1], in test [2], in test [3], in test [4], in test [5] and in [6] was inactive. For the same compound, the outcome in test [7], in test [8], in test [10] and in test [9] was inactive.
On to `Cc1cc(C)nc(Nc2ccccc2)n1`, for which the result in [1], in [2], in test [3], in test [4], in test [6] and in [7] was inactive. Also, the compound was classed as inactive in test [10] and in test [9].
In the case of `CC1(C)C(C(=O)OC(C#N)c2cccc(Oc3ccccc3)c2)C1(C)C` (configuration not stated), the outcome in [1], in test [2], in test [3], in [4], in [5] and in test [6] was inactive. The result in [7], in test [8], in test [10] and in test [9] was inactive.
With `O=C1C2CC=CCC2C(=O)N1SC(Cl)(Cl)Cl` (configuration not stated), the AC50 in [1] was 77.7 µM (active) and 6.5 µM (active); in test [2] it was 18.1 µM (active); in test [3] it was 19.5 µM (active); in [5] it was 10.3 µM (active); in test [6], 25.1 µM (active). Moreover, the result in [1], in test [2], in [3], in test [4], in [5] and in [7] was inactive. The outcome in test [8] and in test [9] was inactive.
Consider `CC(C)N1C(=O)N(c2ccccc2)CSC1=NC(C)(C)C`, for which the result in test [1], in [3], in [6], in [7], in test [8] and in test [10] was inactive. Besides, the compound was called inactive in test [9]. Besides, the AC50 was 71.3 µM (active) in [2], 69 µM (active) in test [4] and 87.2 µM (active) in [5].
Regarding `N#Cc1c[nH]cc1-c1cccc2c1OC(F)(F)O2`, the AC50 was 8.51 µM (active) in test [1], 5.39 µM (active) in test [3], 6.17 µM (active) in test [5] and 25.9 µM (active) in test [6]. In addition, the result in test [2], in test [4], in test [7], in [8], in [10] and in test [9] was inactive.
Regarding `CO/N=C(/C1=NOCCO1)c1ccccc1Oc1ncnc(Oc2ccccc2Cl)c1F`, the result in [1], in [2], in test [3], in test [4], in [5] and in [7] was inactive. Moreover, the outcome in test [10] was inactive. The AC50 in test [6] is 2.4 µM (active); in [8], 5.15 µM (active).
`CC1(C)CCC(=Cc2ccc(Cl)cc2)C1(O)Cn1cncn1` (configuration not stated): the result in [1], in [2], in test [3], in [4], in test [5] and in test [6] was inactive. Also, the call in [7], in test [8] and in test [10] was inactive.
Consider `CSC(=O)c1c(C(F)F)nc(C(F)(F)F)c(C(=O)SC)c1CC(C)C`, for which the result in test [1], in [2], in test [3], in test [4], in test [6] and in test [7] was inactive. The result in [8], in test [10] and in [9] was inactive.
